The source of these data is PubChem BioAssay (EPA / NIEHS).

Molecules are shown by their SMILES. Where “and” joins values, the source holds several entries; their conditions need not be identical. Equal entries are not always repeated. Some compounds were tested as several samples or in several runs, with calls that do not always agree. Calls of active or inactive are those of the source. How the source made its calls: active means hit-call score of the fitted dose curve at least 0.9, where 1 is the maximum; inactive means score below 0.9.

Test [1] is described as follows: ATG_E_Box_CIS: Attagene CIS-FACTORIAL HepG2 Assay for human Enhancer Box (E-box) (AID 2282936). Particulars: HepG2 E-box cis-reporter transcription, actives raise or lower the signal. The procedure, abridged: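 DMSO served as negative control and baseline for bidirectional fitting. Human hepatoma HepG2 cells, transiently transfected with cis-reporter constructs, were dosed 24 h; reporter mRNA read by RT-PCR and capillary electrophoresis.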

Test [2] in a line: ATG_M_61_CIS: Attagene CIS-FACTORIAL HepG2 Assay for M61 Transcription Factor (Internal Marker) (AID 2282937). Particulars: HepG2 Attagene CIS-FACTORIAL M61 internal marker reporter; actives raise or lower the signal. An outline of the steps: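 Endogenous transcription factor activity in HepG2 is read through transiently transfected cis-element reporter units. After 24 h dosing, RNA undergoes reverse transcription, PCR and primer extension with 6-FAM before capillary electrophoresis; DMSO-referenced bidirectional fit.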

The nature of test [3]: ATG_EGR_CIS: Attagene CIS-FACTORIAL HepG2 Assay for human Early Growth Response 1 (EGR1) (AID 2282938). To be noted: HepG2 Attagene CIS-FACTORIAL EGR reporter mRNA; actives raise or lower the signal. The procedure, abridged:
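Activity is taken as induction or loss of reporter mRNA versus DMSO, fitted bidirectionally. Transcripts from cis-regulated reporter units in transiently transfected HepG2 were measured after 24 h by RT-PCR with capillary electrophoresis.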

Test [4] is described as follows: ATG_M_19_CIS: Attagene CIS-FACTORIAL HepG2 Assay for M19 Transcription Factor (Internal Marker) (AID 2282939). Particulars: HepG2 Attagene CIS-FACTORIAL M19 internal marker reporter; actives raise or lower the signal. An outline of the steps:
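Chemical-treated HepG2 (24 h) with MRTU constructs; reporter transcripts detected by fluorescent RT-PCR fragment analysis on capillary electrophoresis. Internal background marker, DMSO as baseline.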

Test [5] is described as follows: ATG_ERE_CIS: Attagene CIS-FACTORIAL HepG2 Assay for Estrogen Response Element (ERE) (AID 2282940). To be noted: HepG2 ERE cis-reporter, Attagene RNA transcript; actives raise or lower the signal. An outline of the steps: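 Human liver cells (HepG2) bearing transiently transfected, promoter-regulated reporter units were exposed 24 h. Reporter mRNA induction was detected by capillary electrophoresis of labelled RT-PCR products and fitted bidirectionally to DMSO.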

Test [6] in a line: ATG_Ets_CIS: Attagene CIS-FACTORIAL HepG2 Assay for human Erythroblast Transformation Specific (ETS) (AID 2282941). To be noted: HepG2 ETS cis-reporter transcription, actives raise or lower the signal. An outline of the steps:
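Human HepG2 hepatoma cells were transiently transfected with promoter-driven reporter constructs and treated for 24 hours. Reporter transcripts were quantified by RT-PCR with fluorescent primer extension; bidirectional curve fitting used DMSO as reference.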

In test [7] the target is Hepatocyte nuclear factor 3-beta (Homo sapiens) (UniProt Q9Y261). The test can be described thus: ATG_FoxA2_CIS: Attagene CIS-FACTORIAL HepG2 Assay for human Forkhead box A2 (FOXA2) (AID 2282942). Particulars: HepG2 cis-reporter transcription factor activity, 24 h; actives raise or lower the signal. An outline of the steps:
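Reporter transcript induction is measured by fluorescence after capillary electrophoresis of RT-PCR products from HepG2 cells exposed 24 h. Cis-regulated reporter units report endogenous factor activity; curves fitted both directions against DMSO.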

Test [8] can be described thus: ATG_FoxO_CIS: Attagene CIS-FACTORIAL HepG2 Assay for human Forkhead box O (FoxO) (AID 2282943). Particulars: HepG2 Attagene cis-reporter, FoxO element, mRNA; actives raise or lower the signal. An outline of the steps: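 HepG2, transient MRTU transfection (cis element, endogenous TFs). Dose 24 h. TriZol RNA → oligo(dT) RT → PCR → 6-FAM primer extension → HpaI cut → CE. Gain/loss vs DMSO.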

A short description of test [9]: ATG_GATA_CIS: Attagene CIS-FACTORIAL HepG2 Assay for human GATA Binding Protein (AID 2282944). To be noted: HepG2 GATA cis-element reporter, Attagene multiplex mRNA; actives raise or lower the signal. An outline of the steps: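 Transfected cis-reporter HepG2 cells were treated with chemicals for 24 hours. Total RNA was then converted to cDNA, amplified with reporter-specific primers and analysed by fluorescent capillary electrophoresis, using DMSO-treated wells as baseline.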

The nature of test [10]: ATG_GLI_CIS: Attagene CIS-FACTORIAL HepG2 Assay for human Zinc Finger Protein GLI1 (AID 2282945). To be noted: HepG2, Attagene cis-factorial reporter mRNA, GLI element; actives raise or lower the signal. The procedure, abridged: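 Bidirectional curve fits relative to DMSO, using reporter mRNA levels from RT-PCR plus capillary electrophoresis. Cells were HepG2 transiently carrying cis-regulated reporter constructs, harvested 24 h after dosing.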

For test [11], the target named is Bile acid receptor (Homo sapiens) (UniProt Q96RI1). The test can be described thus: ATG_IR1_CIS: Attagene CIS-FACTORIAL HepG2 Assay for human Nuclear Receptor Subfamily 1 Group H Member 4 (NR1H4), IR1 submotif (AID 2282946). Particulars: IR1 reporter transcription, actives raise or lower the signal. An outline of the steps: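 Cells (human HepG2) carry transiently transfected cis-promoter reporter transcription units. Compounds are incubated 24 h, total RNA is reverse-transcribed and amplified, and labelled fragments are resolved by capillary electrophoresis. Curves use DMSO as baseline.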
Chain of Bile acid receptor (Homo sapiens) (Q96RI1 whole entry, looked up, the tested form may be a part): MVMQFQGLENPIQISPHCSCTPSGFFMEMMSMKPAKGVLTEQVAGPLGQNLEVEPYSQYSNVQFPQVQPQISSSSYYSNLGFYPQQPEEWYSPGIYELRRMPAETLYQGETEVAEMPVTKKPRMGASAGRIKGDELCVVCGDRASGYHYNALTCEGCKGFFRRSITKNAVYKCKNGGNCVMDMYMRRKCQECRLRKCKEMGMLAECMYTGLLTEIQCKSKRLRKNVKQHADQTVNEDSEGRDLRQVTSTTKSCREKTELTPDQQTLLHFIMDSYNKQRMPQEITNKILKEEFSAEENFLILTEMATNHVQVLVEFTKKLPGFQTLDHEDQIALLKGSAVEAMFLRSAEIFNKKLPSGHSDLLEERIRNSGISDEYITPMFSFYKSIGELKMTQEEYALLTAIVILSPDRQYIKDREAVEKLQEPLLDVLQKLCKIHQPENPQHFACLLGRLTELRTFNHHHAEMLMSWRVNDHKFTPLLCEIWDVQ

A short description of test [12]: ATG_GRE_CIS: Attagene CIS-FACTORIAL HepG2 Assay for human Glucocorticoid Response Elements (GRE) (AID 2282947). To be noted: HepG2 GRE cis-reporter, Attagene multiplex mRNA; actives raise or lower the signal. An outline of the steps: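 Assay uses human hepatoma HepG2 cells transfected with cis-promoter reporter units, exposed 24 h. mRNA from reporters detected by RT-PCR plus capillary electrophoresis; DMSO serves as negative control and baseline.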

Test [13] in a line: ATG_ISRE_CIS: Attagene CIS-FACTORIAL HepG2 Assay for human Interferon Regulatory Factor 1 (IRF1) binding to an Interferon-Stimulated Response Element (ISRE) (AID 2282948). To be noted: HepG2 ISRE cis-reporter (Attagene), mRNA transcription readout; actives raise or lower the signal. An outline of the steps: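 Cell-based cis-reporter assay; HepG2; 24 h exposure; reporter mRNA by RT-PCR plus capillary electrophoresis fluorescence; activity in either direction scored relative to DMSO.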

A short description of test [14]: ATG_M_32_CIS: Attagene CIS-FACTORIAL HepG2 Assay for M32 Transcription Factor (Internal Marker) (AID 2282949).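 Further: background control marker of the multiplexed CIS panel rather than a real target.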 To be noted: HepG2 Attagene cis-factorial M32 reporter, mRNA; actives raise or lower the signal. An outline of the steps: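 Internal background marker read-out: RT-PCR/capillary electrophoresis fluorescence of reporter transcripts from transiently transfected HepG2 cells after 24 h chemical exposure. Activity fitted bidirectionally relative to DMSO negative control.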

Test [15] is described as follows: ATG_M_06_CIS: Attagene CIS-FACTORIAL HepG2 Assay for M06 Transcription Factor (Internal Marker) (AID 2282950). To be noted: HepG2 Attagene CIS-FACTORIAL M06 internal marker reporter; actives raise or lower the signal. An outline of the steps: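 Cells (HepG2, transiently carrying cis-driven reporter units) receive chemical for 24 h before RNA isolation. Reporter cDNA is PCR-amplified, FAM-labelled by primer extension, HpaI-digested and sized on a capillary analyser.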

In test [16] the target is Hypoxia-inducible factor 1-alpha (Homo sapiens) (UniProt Q16665). The test can be described thus: ATG_HIF1a_CIS: Attagene CIS-FACTORIAL HepG2 Assay for human Hypoxia Inducible Factor 1 (HIF1A) (AID 2282951). Particulars: HepG2 Attagene cis-factorial HIF1a reporter transcription; actives raise or lower the signal. An outline of the steps:
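Fluorescence intensity of capillary-separated, 6-FAM-labelled reporter amplicons gives mRNA induction in HepG2 cells carrying transfected cis-promoter reporter units; cells exposed 24 h, responses fitted up or down from DMSO.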

The target of test [17] is Hepatocyte nuclear factor 6 (Homo sapiens) (UniProt Q9UBC0). As to the kind of experiment: ATG_HNF6_CIS: Attagene CIS-FACTORIAL HepG2 Assay for human Hepatocyte Nuclear Factor 6 (HNF6) (AID 2282952). Particulars: HepG2 Attagene cis-factorial HNF6 reporter transcription; actives raise or lower the signal. An outline of the steps: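 Reporter mRNA induction or loss in HepG2 after 24 h exposure; transient cis-MRTU transfection; fragments quantified by capillary electrophoresis; bidirectional analysis, DMSO as negative control.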
Chain of Hepatocyte nuclear factor 6 (Homo sapiens) (Q9UBC0 whole entry, looked up, the tested form may be a part): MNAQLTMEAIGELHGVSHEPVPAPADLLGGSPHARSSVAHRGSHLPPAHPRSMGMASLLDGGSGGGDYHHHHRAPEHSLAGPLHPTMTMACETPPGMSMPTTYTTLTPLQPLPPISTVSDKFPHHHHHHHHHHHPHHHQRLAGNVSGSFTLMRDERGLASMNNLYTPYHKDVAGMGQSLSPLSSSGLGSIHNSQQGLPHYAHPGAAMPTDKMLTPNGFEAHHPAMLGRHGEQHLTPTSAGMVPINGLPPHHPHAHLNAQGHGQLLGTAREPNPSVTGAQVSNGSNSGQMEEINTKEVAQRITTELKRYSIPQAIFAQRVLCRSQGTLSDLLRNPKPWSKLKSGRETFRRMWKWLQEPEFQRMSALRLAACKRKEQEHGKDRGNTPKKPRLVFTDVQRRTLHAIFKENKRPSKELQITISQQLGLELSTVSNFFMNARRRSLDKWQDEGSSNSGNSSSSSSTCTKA

Test [18] has as its target Heat shock factor protein 1 (Homo sapiens) (UniProt Q00613). As to the kind of experiment: ATG_HSE_CIS: Attagene CIS-FACTORIAL HepG2 Assay for human Heat Shock Transcription Factor 1 (HSE) (AID 2282953). Particulars: HepG2 HSE cis-reporter, Attagene RNA transcription; actives raise or lower the signal. An outline of the steps:
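Liver-derived HepG2 cells carry transiently introduced multiple reporter units governed by cis promoters. Reporter RNA measured 24 h post-dose through reverse transcription, PCR amplification, fluorescent labelling and capillary electrophoresis, normalised to DMSO.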

Test [19] can be described thus: ATG_MRE_CIS: Attagene CIS-FACTORIAL HepG2 Assay for human Metal Responsive Element (MRE) (AID 2282954). Particulars: HepG2 MRE cis-reporter transcription, Attagene multiplex; actives raise or lower the signal. An outline of the steps: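 After a 24 h chemical exposure, transiently transfected HepG2 cells yield RNA whose reporter sequences are amplified, FAM-labelled and sized by capillary electrophoresis. Curves are fitted bidirectionally relative to DMSO.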

A short description of test [20]: ATG_PBREM_CIS: Attagene CIS-FACTORIAL HepG2 Assay for human Phenobarbital-responsive Enhancer Module (PBREM) (AID 2282955). To be noted: HepG2 PBREM cis-reporter, Attagene multiplexed transcription; actives raise or lower the signal. An outline of the steps:
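Cells were transfected with cis-element reporter units and treated for 24 h, after which RNA was extracted and reporter transcripts measured by RT-PCR and capillary electrophoresis.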

Chain of Heat shock factor protein 1 (Homo sapiens) (Q00613 whole entry, looked up): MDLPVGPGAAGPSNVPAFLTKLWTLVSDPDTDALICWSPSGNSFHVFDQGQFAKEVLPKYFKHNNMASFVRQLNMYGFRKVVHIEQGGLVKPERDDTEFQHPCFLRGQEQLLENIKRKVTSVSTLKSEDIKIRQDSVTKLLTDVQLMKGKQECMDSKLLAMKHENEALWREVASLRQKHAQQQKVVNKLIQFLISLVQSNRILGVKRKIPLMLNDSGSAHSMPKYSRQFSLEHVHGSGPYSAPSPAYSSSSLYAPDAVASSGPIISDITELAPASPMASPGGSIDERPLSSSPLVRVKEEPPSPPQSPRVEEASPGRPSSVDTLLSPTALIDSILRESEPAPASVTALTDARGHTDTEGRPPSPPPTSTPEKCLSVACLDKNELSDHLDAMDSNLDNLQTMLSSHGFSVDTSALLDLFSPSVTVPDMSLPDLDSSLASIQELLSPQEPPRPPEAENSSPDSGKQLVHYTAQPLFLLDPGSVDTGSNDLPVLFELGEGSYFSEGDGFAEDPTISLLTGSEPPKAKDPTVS
Chain of Hypoxia-inducible factor 1-alpha (Homo sapiens) (Q16665 whole entry, looked up): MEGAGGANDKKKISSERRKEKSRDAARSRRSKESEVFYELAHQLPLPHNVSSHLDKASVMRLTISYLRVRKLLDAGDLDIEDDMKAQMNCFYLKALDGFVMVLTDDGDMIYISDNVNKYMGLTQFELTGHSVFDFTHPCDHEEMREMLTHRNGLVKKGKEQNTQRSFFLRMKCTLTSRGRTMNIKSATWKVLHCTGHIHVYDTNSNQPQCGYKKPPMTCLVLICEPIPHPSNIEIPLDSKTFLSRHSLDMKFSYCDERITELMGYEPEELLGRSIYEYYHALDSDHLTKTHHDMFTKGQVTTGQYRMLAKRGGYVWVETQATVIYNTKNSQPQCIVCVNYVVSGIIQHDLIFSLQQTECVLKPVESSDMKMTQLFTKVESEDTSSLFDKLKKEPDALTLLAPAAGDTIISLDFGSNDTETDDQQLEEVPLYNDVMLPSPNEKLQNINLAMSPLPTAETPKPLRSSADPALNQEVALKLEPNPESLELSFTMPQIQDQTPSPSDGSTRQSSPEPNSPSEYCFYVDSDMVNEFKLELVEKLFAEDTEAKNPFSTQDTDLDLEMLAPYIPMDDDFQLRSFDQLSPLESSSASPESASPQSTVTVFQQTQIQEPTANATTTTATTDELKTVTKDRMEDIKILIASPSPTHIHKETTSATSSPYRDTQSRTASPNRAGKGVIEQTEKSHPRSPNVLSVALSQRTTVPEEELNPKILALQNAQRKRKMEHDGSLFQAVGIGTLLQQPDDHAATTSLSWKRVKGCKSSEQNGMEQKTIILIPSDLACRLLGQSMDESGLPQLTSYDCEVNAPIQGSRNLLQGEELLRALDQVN
Chain of Hepatocyte nuclear factor 3-beta (Homo sapiens) (Q9Y261 whole entry, looked up): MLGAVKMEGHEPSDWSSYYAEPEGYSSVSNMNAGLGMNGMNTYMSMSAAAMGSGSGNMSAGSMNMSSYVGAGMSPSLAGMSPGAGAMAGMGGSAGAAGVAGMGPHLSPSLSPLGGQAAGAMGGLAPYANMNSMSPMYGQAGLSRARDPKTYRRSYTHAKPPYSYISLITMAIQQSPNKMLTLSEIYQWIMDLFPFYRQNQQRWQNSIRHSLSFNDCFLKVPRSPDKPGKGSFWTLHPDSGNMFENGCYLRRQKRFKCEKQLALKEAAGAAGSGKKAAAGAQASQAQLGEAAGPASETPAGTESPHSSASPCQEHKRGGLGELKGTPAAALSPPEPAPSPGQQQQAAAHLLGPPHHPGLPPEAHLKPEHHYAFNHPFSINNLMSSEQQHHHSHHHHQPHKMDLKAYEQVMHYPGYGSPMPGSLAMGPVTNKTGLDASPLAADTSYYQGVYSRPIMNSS

With `NCc1cccc(C2CCN(C(=O)c3ccc(C#Cc4ccccc4F)o3)CC2)c1`, the outcome in test [1], in test [2], in [4], in test [6], in test [7] and in test [8] was inactive. Also, the outcome in [9], in [10], in [11], in test [12], in [14] and in [15] was inactive. The outcome in [16] and in test [17] was inactive. Besides, the AC50 (in general, the midpoint of the concentration-response curve, whichever way the signal moves) in test [3] was 11 µM (active); in test [5], 2.81 µM (active); in [13] it was 19.4 µM (active); in test [18] it was 17.2 µM (active); in test [19] it was 9.13 µM (active); in [20], 18 µM (active).
Turning to `CCCCCCCCCCCO`, the outcome in test [1], in test [2], in test [3], in test [4], in test [5] and in [6] was inactive. Moreover, the result in test [7], in test [8], in [9], in test [10], in test [11] and in [13] was inactive. Moreover, the result in test [14], in test [15], in test [16], in test [17], in test [19] and in [20] was inactive.
With `CCCCCCCCCCCCO`, the outcome in test [1], in test [2], in test [3], in [4], in test [5] and in test [6] was inactive. The molecule was called inactive in [7], in test [9], in test [10], in test [11], in test [13] and in test [14]. The outcome in test [15], in [16], in test [17], in [18], in test [19] and in test [20] was inactive.
For the molecule `Cc1oc2c(NC(=O)c3c(Cl)cccc3Cl)cccc2c1C(C)(C)O`, the outcome in test [1], in test [2], in test [4], in test [5], in test [6] and in [8] was inactive. Moreover, the molecule was called inactive in [9], in test [10], in test [12], in test [14], in test [15] and in test [17]. In addition, the AC50 was 47.6 µM (active) in test [3]; 27.3 µM (active) in test [7]; 158 µM (active) in test [11]; 26.8 µM (active) in [13]; 37.8 µM (active) in test [16]; 177 µM (active) in test [18]. Also, the AC50 in [19] was 129 µM (active); in test [20], 6.18 µM (active).
In the case of `Oc1ccc2ccccc2c1`, the AC50 is 8.89 µM (active) in test [1] and 100 µM (active) in [13]. The outcome in test [1], in test [2], in test [3], in test [4], in test [6] and in test [7] was inactive. Moreover, the molecule was called inactive in test [8], in test [9], in test [10], in test [12], in test [13] and in test [14]. In addition, the call in test [15], in [16], in test [17], in test [18] and in test [19] was inactive.
Turning to `O=c1c(-c2ccc(O)cc2)coc2cc(O)cc(O)c12`, the result in test [1], in [2], in [3], in test [4], in test [6] and in test [7] was inactive. Moreover, the outcome in test [8], in [9], in [10], in test [11], in test [12] and in [13] was inactive. For the same molecule, the molecule was classed as inactive in test [14], in test [15], in [16], in test [17], in [18] and in test [19]. Moreover, the result in test [20] was inactive. Also, the AC50 in test [11] is 10.4 µM (active) and 10.6 µM (active); in test [19], 81.4 µM (active) and 137 µM (active); in [20], 43.7 µM (active).
